# Source: PubChem BioAssay
# An excerpt weighted towards active compounds, which were near 4.7% of everything screened.
# tim10-1 inh: growth inhibitors of tim10-1 mutant yeast. S. cerevisiae tim10-1 ts strain growth, BacTiter-Glo, 24 h. inhibition, % at 20 µM. 330,000 tested, 2.2% active;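 active = inhibition of at least 40%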;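 also: mutant grown at 25 °C; 0% = DMSO wells with yeast and 100% = wells holding no yeast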
# SKKanGAS inh: SKKanGAS growth inhibition; S. pyogenes SKKanGAS, kanamycin growth, BacTiter-Glo, 6 h; inhibition, % at 7.5 µM; 300,000 tested, 1.3% active;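 active = mean replicate score, as percent of positive control median, at least 50; inconclusive = mean below 50 but one replicate at or above 50; inactive = mean and every replicate below 50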;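 also: strain carries kanamycin resistance gene driven by streptokinase promoter and grows in 40 µg/ml kanamycin; loss of luminescence reflects streptokinase promoter inhibition or plain growth inhibition; 0% = median of DMSO wells and 100% = positive control at its reference dose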
# TIM10 inh: inhibits growth of TIM10 yeast strain; inhibition, % at 10 µM; S. cerevisiae TIM10 strain growth, BacTiter-Glo luminescence, 24 h; 330,000 tested, 1.4% active;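 active = inhibition of 40% or more at the single tested concentration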;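 also: wild-type TIM10 isogenic control strain grown at permissive 25 °C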
# PfHsp90 yeast 2: reduces growth (ATP signal) of yeast expressing P. falciparum Hsp90. S. cerevisiae expressing PfHsp90, BacTiter-Glo ATP, 48 h; yeast lacking PDR1 and PDR3 efflux regulators. inhibition, % at 9.4 µM. 310,000 tested, 0.32% active. AID 504621;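 active = every replicate shows inhibition above about 80%, whatever the replicate mean, limit read from the data; inconclusive = mean inhibition reaches the set limit but some replicate falls short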;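 also: 0% = DMSO neutral controls and 100% = 20 µM radicicol positive controls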
# EBI2 block: blocks human EBI2 receptor beta-arrestin signaling. 360,000 tested, 0.81% active. EBI2 beta-arrestin recruitment, luminescence, 7a,25-OHC stimulated. inhibition, % at 5 µM. P32249; in the data active = inhibition above about 38%;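 also: enzyme fragment complementation signal reports receptor beta-arrestin coupling in cells; 0% = agonist plus DMSO wells and 100% = wells without agonist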
# Target sequence (P32249 whole entry, looked up, the tested form may be a part): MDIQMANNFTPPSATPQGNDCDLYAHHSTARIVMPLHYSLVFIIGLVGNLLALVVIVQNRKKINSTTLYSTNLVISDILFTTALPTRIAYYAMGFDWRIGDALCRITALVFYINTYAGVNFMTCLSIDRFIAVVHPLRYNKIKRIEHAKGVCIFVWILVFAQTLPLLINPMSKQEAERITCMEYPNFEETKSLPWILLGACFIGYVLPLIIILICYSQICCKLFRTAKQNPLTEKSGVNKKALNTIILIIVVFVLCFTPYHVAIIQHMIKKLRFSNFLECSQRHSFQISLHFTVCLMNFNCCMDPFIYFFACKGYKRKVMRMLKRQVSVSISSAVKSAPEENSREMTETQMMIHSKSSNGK
# tim23-1 inh: inhibits growth of tim23-1 mutant yeast; S. cerevisiae tim23-1 growth, BacTiter-Glo luminescence, 24 h; inhibition, % at 20 µM; 330,000 tested, 1.3% active; AID 463212;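 active = growth inhibition of the mutant yeast at or above 50%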;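 also: temperature-sensitive mutant grown at 25 °C; plate controls were DMSO-treated mutant yeast for no effect and medium wells lacking yeast for full effect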
# tim23-1 confirm: confirmation of tim23-1 mutant yeast growth inhibitors | shares compounds with tim23-1 inh | S. cerevisiae tim23-1 growth, BacTiter-Glo luminescence, 24 h | inhibition, % at 20 µM | 4,400 tested, 83% active | AID 463218;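 active = inhibition above about 39% in either of two replicate wells at 20 µM, limit read from the data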;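 also: temperature-sensitive tim23-1 mutant grown at 25 °C; 0% = DMSO wells with yeast and 100% = medium wells without yeast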
# EBI2 antag conf: confirmation of human EBI2 receptor antagonists; shares compounds with EBI2 block; EBI2 beta-arrestin luminescence, 7a,25-OHC antagonism; inhibition, % at 5 µM; 2,400 tested, 29% active;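 active = inhibition of at least 50%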
# EBI2 agonist: activates EBI2, counter-screen for EBI2 antagonists. EBI2-expressing cells, agonist mode, luminescence, 60 min; 0% vehicle, 100% 7α,25-dihydroxycholesterol control. activation, % at 5 µM. 2,400 tested, under 10 active. shares compounds with EBI2 block;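 active = activation of at least 50%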
# bGal cs: counter-screen for EBI2 antagonists: E. coli beta-galactosidase inhibition. purified beta-galactosidase, luminescent Galacton Star, 15 min. shares compounds with EBI2 block. 2,400 tested, 1% active. inhibition, % at 5 µM;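 active = replicate-average signal at least 3 plate SD below neutral wells, shown as high inhibition, flagging enzyme-inhibiting false positives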;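 also: 0% = DMSO wells with enzyme and 100% = wells lacking enzyme; higher means stronger loss of beta-gal luminescence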
# * marks the source's active call; other numbers are inactive results; ? = inconclusive; nt = no result shown.
SMILES,tim10-1 inh,SKKanGAS inh,TIM10 inh,PfHsp90 yeast 2,EBI2 block,tim23-1 inh,tim23-1 confirm,others
CCc1sc(C(=O)Nc2ccc3c(c2)OCO3)cc1C,-17,nt,4,-8,10,55*,46*,
O=C1C=C(c2cc3ccccc3s2)C[C@@H](c2ccc(F)cc2)C1,27,nt,15,-21,53*,40,nt,EBI2 antag conf=44;EBI2 agonist=-1;bGal cs=-8
COC(=O)c1ccc(C(=O)N2CCCCCC2(C)C(=O)NC(C)C)cc1 (stereo not drawn),nt,nt,nt,nt,-6,nt,nt,
COC(=O)c1ccccc1N1CCS(=O)(=O)CC1,4,-2,6,15,-12,6,nt,
CCOC(=O)Nc1ccc(C(=O)/C=C/c2ccccc2)cc1,27,-12,27,6,63*,58*,40,EBI2 antag conf=32;EBI2 agonist=1;bGal cs=9
Cn1c(Cc2ccccc2)nnc1SCC(=O)c1cccs1,-4,2,0,-1,-13,8,nt,
O=C1/C(=C/c2cccs2)COc2ccccc21,28,6,33,-5,-13,58*,58*,
CCOC(=O)C1CCN(C(=O)COc2ccc(Cl)cc2)CC1,19,3,3,-3,75*,17,nt,EBI2 antag conf=54*;EBI2 agonist=-2;bGal cs=-10
COC(=O)N/N=C/c1cc(Br)ccc1O,23,-5,8,-35,-12,2,nt,
Cc1cccc(-n2c(C)cc(/C=C3\NC(=O)NC3=O)c2C)c1,-9,5,-20,2,-2,20,nt,
COc1cccc2sc(Nc3nc(-c4cc5ccccc5oc4=O)cs3)nc12,nt,14,nt,-1,46*,nt,nt,EBI2 antag conf=20;EBI2 agonist=-1;bGal cs=-10
COC(=O)C1CCN(C(=O)COc2ccc(Cl)cc2)CC1,-1,-4,-2,nt,62*,2,nt,EBI2 antag conf=57*;EBI2 agonist=1;bGal cs=10
Cn1c(CS(=O)Cc2c(Cl)cccc2Cl)nnc1SCc1c(Cl)cccc1Cl (stereo not drawn),32,-3,35,-3,8,39,nt,
C(=N\N(c1ccccc1)c1ccccc1)/c1ccc(N2CCOCC2)s1,13,-35,10,-16,56*,2,nt,EBI2 antag conf=20;EBI2 agonist=2;bGal cs=4
O=C(NCc1ccco1)c1cc([N+](=O)[O-])ccc1N1CCOCC1,-9,3,-12,17,-2,-4,nt,
Cc1cccc(C(=O)Nc2cccc(C(=O)N3CCOCC3)c2)c1,8,-11,4,26,-5,12,nt,
O=C(c1ccccc1F)N1CCN(Cc2nc3sc4c(c3c(=O)[nH]2)CCCC4)CC1,8,2,-5,-84,5,-25,nt,
Cc1c(C(=O)N2CCN(c3ncccn3)CC2)oc2ccc(Cl)cc12,16,nt,19,9,56*,49,nt,EBI2 antag conf=47;EBI2 agonist=0;bGal cs=1
O=C(c1ccc(=O)[nH]c1)N(c1ccccc1)C(CCc1ccccc1)c1nc2ccccc2[nH]1 (stereo not drawn),nt,nt,nt,nt,4,nt,nt,
Cc1ccc(C(=O)N/N=C/c2cc(Br)ccc2O)cn1,-25,69*,-41,11,-4,63*,52*,
COc1ccccc1Cn1c(=S)[nH]c2cc(C(=O)N3CCCC(C)C3)ccc2c1=O (stereo not drawn),nt,nt,nt,nt,-7,nt,nt,
CC(C)c1onc(C(=O)N2CCC(C(N)=O)CC2)c1[N+](=O)[O-],20,6,-1,-12,5,16,nt,
COc1cc(C(=O)Nn2c(C)nc3ccccc3c2=O)cc(OC)c1OC,4,-3,-3,18,11,6,nt,
CN(c1ccc(OCC(=O)N2CCOCC2)cc1)S(=O)(=O)c1ccc(Cl)cc1,-3,-2,-2,-8,8,3,nt,
